Laboratory results reported in PubChem BioAssay (Tox21).
Records with an inconclusive call do not appear. Where a call stands in place of a potency, no number is given. Activity calls are given as the source filed them. Calls come from the whole dose curve.

Molecular target: 5-hydroxytryptamine receptor 2A (Homo sapiens) (UniProt P28223)
Experiment: 5-hydroxytryptamine receptor 2A (HTR2A) small molecule agonists, cell-based qHTS assay (AID 1963587); note: nearly all actives have a fitted effect of over 30% in size
Settings: HTR2A-CHO cells, calcium flux fluorescence, agonist mode; series mostly up to 76.8 µM
Source text: National Center for Advancing Translational Sciences [NCATS]
Division of Preclinical Innovation [DPI]
U.S. Environmental Protection Agency [EPA]
National Institutes of Environmental Health Sciences [NIEHS]
National Toxicology Program [NTP]
U.S. Food and Drug Administration [FDA]
The HTR2A receptor is a subtype of the 5-HT2 receptor that belongs to the serotonin receptor family and is a G protein-coupled receptor (GPCR). The HTR2A-CHO cell line stably expressing human 5-hydroxytryptamine receptor 2A (HTR2A) can be used for screening agonists of interactions between 5-HT2 and its ligands. The HTR2A-CHO calcium flux assay is a homogeneous fluorescence-based assay for detecting the intracellular calcium level using FDSS kinetic plate reader system.
HTR2A-CHO cells were dispensed at 2000 cells/3uL/well in 1536-well black-clear bottom plates using a Multidrop Dispenser. After the assay plates were incubated at a 37 C/5% CO2 incubator for 18 h, 3 uL of Dye Loading Buffer was transferred to the assay plate by a Flying Reagent Dispenser. The assay plates were incubated at 37 C for 1h. For agonist mode, 23 nL of compounds dissolved in DMSO, positive controls or DMSO only was transferred to the assay plate by a pin tool. The fluorescence intensity in the plates was measured using FDSS 7000EX kinetic plate reader for 2 min at 1 sec intervals.
Potency is the fitted concentration of half-maximal effect.

Chain of 5-hydroxytryptamine receptor 2A (Homo sapiens) (P28223 whole entry, looked up): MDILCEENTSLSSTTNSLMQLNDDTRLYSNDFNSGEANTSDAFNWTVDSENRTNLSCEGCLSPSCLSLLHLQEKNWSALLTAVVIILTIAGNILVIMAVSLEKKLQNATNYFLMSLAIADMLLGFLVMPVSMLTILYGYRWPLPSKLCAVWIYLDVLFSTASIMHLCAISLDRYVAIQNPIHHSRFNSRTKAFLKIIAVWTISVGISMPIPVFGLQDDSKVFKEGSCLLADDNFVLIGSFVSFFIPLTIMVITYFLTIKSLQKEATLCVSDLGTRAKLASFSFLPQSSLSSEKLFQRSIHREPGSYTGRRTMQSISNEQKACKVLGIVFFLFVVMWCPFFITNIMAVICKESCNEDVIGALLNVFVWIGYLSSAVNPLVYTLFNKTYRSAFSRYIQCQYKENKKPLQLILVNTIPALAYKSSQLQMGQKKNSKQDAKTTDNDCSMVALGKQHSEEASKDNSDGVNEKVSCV

| Structure (SMILES) | Potency | activation |
| --- | --- | --- |
| CCC1CO1 (stereo not given) | inactive | – |
| CCCCCCCCCCc1ccccc1 | inactive | – |
| CN(C)CCn1nnnc1SCC1=C(C(=O)O)N2C(=O)[C@@H](NC(=O)Cc3csc(N)n3)[C@H]2SC1 | inactive | – |
| O=C(O)c1cc(O)c2c(c1)C(=O)c1cccc(O)c1C2=O | inactive | – |
| CC(CN(C)C)C(C)(O)Cc1ccc(Cl)cc1 (stereo not given) | inactive | – |
| OCc1ccccn1 | inactive | – |
| O=C(CO)[C@@H](O)[C@H](O)[C@H](O)CO | inactive | – |
| CC(C)C[C@H](NC(=O)[C@H](CCc1ccccc1)NC(=O)CN1CCOCC1)C(=O)N[C@@H](Cc1ccccc1)C(=O)N[C@@H](CC(C)C)C(=O)[C@@]1(C)CO1 | inactive | – |
| OCC(O)[C@@H](O)[C@H](O)[C@H](O)CO[C@H]1O[C@H](CO)[C@@H](O)[C@H](O)[C@H]1O (stereo not given in full) | inactive | – |
| CCCCCCC(O)CO (stereo not given) | inactive | – |
| C/C(=N\O)c1ccc(OCC(=O)N2CCCCC2)cc1 | inactive | – |
| O=C1c2ccccc2C(=O)C1c1ccc2ccccc2n1 | inactive | – |
| CCCC(=O)OC(=O)CCC | inactive | – |
| COC(=O)C(C)O (stereo not given) | inactive | – |
| C=COC(=O)C(C)(CC)CCC(C)C (stereo not given) | inactive | – |
| CC1(N)CCC(C(C)(C)N)CC1 (stereo not given) | inactive | – |
| Cc1ccc(Cl)cc1Cl | inactive | – |
| Cc1ccsc1C(=CCCN1CCC[C@@H](C(=O)O)C1)c1sccc1C | inactive | – |
| O=C1c2ccccc2C(=O)c2cc(Cl)ccc21 | – | -2.59% [at 7.02 µM] (inactive) |
| CN(C)CCN1CCOCC1 | inactive | – |

| Structure (SMILES) | Potency | activation |
| --- | --- | --- |
| Nc1ccccc1S(=O)(=O)c1ccccc1 | inactive | – |
| Cc1ccnc(N)c1 | inactive | – |
| O=[N+]([O-])c1ccc(F)c(Cl)c1 | inactive | – |
| O=C(O)/C=C/c1ccc(/C=C/C(=O)O)cc1 | inactive | – |
| COc1ccc(CCC(=O)c2c(O)cc(O[C@@H]3O[C@H](CO)[C@@H](O)[C@H](O)[C@H]3O[C@@H]3O[C@@H](C)[C@H](O)[C@@H](O)[C@H]3O)cc2O)cc1O | inactive | – |
| C[C@H](N)C(=O)N[C@@H](C)C(=O)NC1[C@H]2CN(c3nc4c(cc3F)c(=O)c(C(=O)O)cn4-c3ccc(F)cc3F)C[C@@H]12 (stereo not given in full) | inactive | – |
| CC(C)=CC(=O)C=C(C)C | inactive | – |
| OC(CCN1CCCC1)(c1ccccc1)C1CCCCC1 (stereo not given) | inactive | – |
| Cc1nc2n(c(=O)c1CCN1CCC(c3noc4cc(F)ccc34)CC1)CCC[C@H]2O | – | -9.85% [at 15.9 µM] (inactive) |
| CCOC(=O)/C=C/C(=O)O | inactive | – |
| Clc1nc(C(Cl)(Cl)Cl)c(Cl)c(Cl)c1Cl | inactive | – |
| C=C(C)C(=O)OCCN(C)C | inactive | – |
| C=CC(C)(O)CCCC(C)CCCC(C)CCCC(C)C (stereo not given) | inactive | – |
| [Cl][Pt-2]([Cl])([Cl])[Cl] | inactive | – |
| CCC(C(=O)OCCN1CCOC(c2ccccc2)C1C)c1ccccc1 (stereo not given) | inactive | – |
| C=CCOC(=O)/C=C\C(=O)OCC=C | inactive | – |
| C=CC(=O)OCCOCCOC(=O)C=C | inactive | – |
| CC(=O)C1CCCCC1=O (stereo not given) | inactive | – |
| Cc1ccc2c(c1)c1c3n2CCNC3CCC1 (stereo not given) | 9.52 µM (active) | – |
| O=C(Nc1ccccc1)c1ccccc1O | inactive | – |
